Hit rate of the full screen: of about 150,000 compounds, about 540 (0.36%) showed an effect of 50% or more. The list comes from a sample in which strong results are over-represented; it also holds similar structures and randomly drawn compounds.
Each molecule was assayed on Plasmodium falciparum (assay: Primary screen in NF54 nanoGlo assay, in single point, at 2uM, 72h; a lower Z score goes with more inhibition). Conditions: timepoint 72 hour.
Assay type: functional, Erythrocyte
CN1CC[C@H](c2nc3cc(F)ccc3[nH]2)C1 was tested, and the “% Inhibition” value was -1% and the Z score was 0.12. For Cc1ccc(OCC(=O)Nc2noc(-c3ccc(F)cc3)n2)cc1, the “% Inhibition” value was -8% and the Z score was 1.23. In the case of Cn1nccc1NC(=O)Cn1ncc2cc(-c3cccc4cccnc34)ccc21, the “% Inhibition” value is reported as 0% and the Z score is reported as -0.05. In the case of O=C1c2ccc(O)cc2C(=O)N1c1ccc(N(c2ccccc2)c2ccc(N3C(=O)c4ccc(O)cc4C3=O)cc2)cc1, the “% Inhibition” value is reported as 8% and the Z score is reported as -1.03. O=C(c1cccc(-c2noc(C3CCC3)n2)c1)N1CCN(c2ccccc2)CC1 was tested, and the “% Inhibition” value was -3% and the Z score was 0.4. In the case of CN(C)[C@H]1CCN(CC(=O)NC2(c3cc(F)ccc3F)CC2)C1, the “% Inhibition” value is reported as 8% and the Z score is reported as -1.27. In the case of O=C(Nc1ccc(Cl)cc1)N1Cc2nc[nH]c2C[C@H]1c1nc(-c2ccc3ccccc3c2)no1, the “% Inhibition” value is reported as 19% and the Z score is reported as -2.22. In the case of CN1CC2(CCN(Cc3ccccc3OCCc3ccccc3)CC2)CC1=O, the “% Inhibition” value is reported as 0% and the Z score is reported as -0.02. O=C(Nc1cccnc1)c1ccc(-c2ccc(Cl)c(Cl)c2)o1 was tested, and the “% Inhibition” value was 64% and the Z score was -16.5. In the case of Cc1ccc(-n2nc3c(=O)n([C@@H](C)C(=O)NCc4ccc(Cl)cc4)nc(C)c3c2C)cc1, the “% Inhibition” value is reported as 10% and the Z score is reported as -1.13. For Nc1ccnc2c(-c3ccncc3)cccc12, the “% Inhibition” value was -2% and the Z score was 0.26. With Cc1ccc(N2C(=O)c3ccccc3[C@@H]2c2c[nH]c3ccccc23)cc1 the “% Inhibition” value was 63% and the Z score was -5.25. For CN1CCC(N(CCc2ccccc2)C(=O)c2cccc3cnccc23)CC1, the “% Inhibition” value was -4% and the Z score was 0.65. For CN(C)c1ccccc1NC(=O)Cn1ccc(=O)[nH]c1=O, the “% Inhibition” value was -5% and the Z score was 0.92. Cc1ccc(S(=O)(=O)Nc2ccc(C)n(CC(=O)NCC(C)C)c2=O)cc1 was tested, and the “% Inhibition” value was -22% and the Z score was 3.01. In the case of CC(O)CC(C)(C)CNC1CCCc2occc21 (centres undefined), the “% Inhibition” value is reported as 36% and the Z score is reported as 0.84. For COc1ccc(CC(=O)Nc2cc(C3CC3)nn2-c2nc(C)cc(=O)[nH]2)cc1, the “% Inhibition” value was 0% and the Z score was -0.01. In the case of Cc1ccc(Cc2nnc(NC(=O)Cc3ccccc3Cl)o2)c(C)c1, the “% Inhibition” value is reported as -13% and the Z score is reported as 1.44. FC(F)(F)c1cnc(N2CCOC3(CCOCC3)CC2)s1 was tested, and the “% Inhibition” value was 105% and the Z score was -19.68. With COc1ccc2c(/C=C/c3cc[n+](C)cc3)cn(Cc3ccccc3)c2c1 the “% Inhibition” value was 68% and the Z score was -6.36. With CCc1ocnc1C(=O)NC1CCCCCC1C(=O)OC (centres undefined) the “% Inhibition” value was -7% and the Z score was 0.61. In the case of Cc1ccc(-n2ncc3c(N)c4c(nc32)CCCC4=O)cc1, the “% Inhibition” value is reported as 12% and the Z score is reported as -2.26. In the case of CC(C)c1cc(=O)[nH]c(-n2nc(C3CC3)cc2NC(=O)COc2ccc3ccccc3c2)n1, the “% Inhibition” value is reported as 54% and the Z score is reported as -12.73. For Cc1sc2ncnc(Nc3ccc4c(c3)OCO4)c2c1C, the “% Inhibition” value was -3% and the Z score was 0.37. In the case of Cc1ccccc1C(=O)N(Cc1ccc(F)cc1)c1cccc(CC(=O)NCCN2CCCC2)c1, the “% Inhibition” value is reported as 6% and the Z score is reported as -0.6. For CC[C@H](C)[C@@H](CN(C)C)NC(=O)CCc1ccncc1, the “% Inhibition” value was 20% and the Z score was -2.58. CCOc1ccc2nc(CN(C)[C@@H]3CCCC[C@@H]3O)ccc2c1 was tested, and the “% Inhibition” value was -18% and the Z score was 1.9. In the case of O=C(c1cccc(C#Cc2ccccc2)c1)N1CCN(C(c2ccccc2)c2ccccc2)CC1, the “% Inhibition” value is reported as -8% and the Z score is reported as 1.42. Cc1c(CN(C)C(=O)c2ccc(-c3ccc4c(c3)OCC4)cc2)cnn1C was tested, and the “% Inhibition” value was -20% and the Z score was 2.12. CCc1cc(N2CCCO2)nc(-c2ccncc2)n1 was tested, and the “% Inhibition” value was 1% and the Z score was -0.06. With CC(=O)Nc1ccc(C)cc1S(=O)(=O)N1CC=C(c2c(C)n(Cc3ccc(Cl)cc3)c3ccccc23)CC1 the “% Inhibition” value was -14% and the Z score was 1.87. CCOC(=O)CCn1cc(F)c(=O)[nH]c1=O was tested, and the “% Inhibition” value was 74% and the Z score was -6.55. With CN(C)Cc1cc(CN(C)C)c(O)c(CCc2ccccc2)n1 the “% Inhibition” value was 7% and the Z score was -1.36. For CC1=C(C(=O)NCCC(F)(F)F)Cn2nnnc2N1C, the “% Inhibition” value was 0% and the Z score was 0.01. COc1ccc(CN(Cc2ccco2)C(=O)c2cccc(F)c2)cc1OS(=O)(=O)c1ccc(F)cc1 was tested, and the “% Inhibition” value was -33% and the Z score was 2.87. Cn1c(-c2ccc(Cl)c(Cl)c2)c[n+](CC(=O)c2ccc(-c3ccccc3)cc2)c1N was tested, and the “% Inhibition” value was 53% and the Z score was -0.87. For O=S(=O)(CCO)c1ccc(NCc2ccc(Cl)s2)cc1, the “% Inhibition” value was -5% and the Z score was 0.74. For Cc1nnc(CN(C)Cc2c[nH]cn2)s1, the “% Inhibition” value was 4% and the Z score was -0.58. For CC(C)(C)[C@H]1CCc2c(sc(NC(=O)c3cc(-c4ccccc4)nc4ccccc34)c2C#N)C1, the “% Inhibition” value was 13% and the Z score was -1.58. For Cc1nc(O)nc(O)c1CN1CCOCC1, the “% Inhibition” value was -10% and the Z score was 1.65. With Cc1nc(-c2ccco2)ccc1C(=O)N[C@@H](C)c1nnnn1C the “% Inhibition” value was -12% and the Z score was 1.8. With Cn1nccc1[C@@H]1CN(C(=O)Nc2nsc3ccccc23)CCO1 the “% Inhibition” value was -5% and the Z score was 0.53. For CCCCN1C(=O)[C@](NS(=O)(=O)c2ccc(NC(C)=O)cc2)(C(F)(F)F)C(C(C)=O)=C1C, the “% Inhibition” value was -7% and the Z score was 0.92. In the case of Cc1ncsc1CCNC(=O)[C@H]1CCN(c2ccc(C(F)(F)F)cn2)C1, the “% Inhibition” value is reported as -4% and the Z score is reported as 0.7. For Cc1noc(C)c1S(=O)(=O)NC1(C(=O)Nc2ccsc2)CCCC1, the “% Inhibition” value was -8% and the Z score was 1.08. Cc1cccc(C(=O)Nc2nc3cc4sc(NC(=O)c5cccc(C)c5)nc4cc3s2)c1 was tested, and the “% Inhibition” value was 64% and the Z score was 0.77. In the case of CNC(=O)c1ccc(OC)c(-c2ccc(NCCN3CCOCC3)nc2)c1, the “% Inhibition” value is reported as -7% and the Z score is reported as 1.05. For O=C1CCCCN1CCC(=O)N1CCc2onc(-c3cccc4ccccc34)c2C1, the “% Inhibition” value was -1% and the Z score was 0.1. With O=C(NCc1ccc(Br)cc1)NC1CC2OCCCC12 (centres undefined) the “% Inhibition” value was -11% and the Z score was 1.4. COc1ccc(-c2n[nH]c3c2C(=O)C[C@@H](c2ccccc2)C3)cc1 was tested, and the “% Inhibition” value was -5% and the Z score was 0.48. COc1ccc(-c2cc3n(n2)C[C@@](C)(C(=O)NCc2ccccc2OC)N(c2cc(C)cc(C)c2)C3=O)cc1 was tested, and the “% Inhibition” value was 9% and the Z score was -1.43. Cc1cnccc1NCCNC1CCN(c2ccc(Cl)cc2)CC1 was tested, and the “% Inhibition” value was 99% and the Z score was -17.94. In the case of CCCN(CC(=O)N(Cc1ccco1)C[C@H]1CCCO1)C(=O)c1ccc(C)cc1, the “% Inhibition” value is reported as -8% and the Z score is reported as 1.14. For COc1ccc(NS(=O)(=O)c2c(C)noc2C)cn1, the “% Inhibition” value was 3% and the Z score was -0.47. Cc1ccnc([C@@H](NC(=O)c2c[nH]c3cc(C)nn3c2=O)C2CC2)c1 was tested, and the “% Inhibition” value was -2% and the Z score was 0.39. In the case of CCCCN1C(=O)c2ccccc2N2C(=O)CC[C@@]12C(=O)Nc1nccs1, the “% Inhibition” value is reported as 25% and the Z score is reported as -2.95. For COCCCCC(=O)N1CCC[C@H](N)[C@@H]1c1ccccc1OC, the “% Inhibition” value was 4% and the Z score was -0.43. In the case of CCN(CC)C(=O)Nc1ccc(-c2c(C)nn(CC(N)=O)c2C)cc1, the “% Inhibition” value is reported as 1% and the Z score is reported as -0.2. With NC(=O)[C@@H]1CN(Cc2ncc(C(F)(F)F)s2)CCO1 the “% Inhibition” value was -12% and the Z score was 1.56. In the case of CNc1nc(NCc2ccccc2)nc2ccccc12, the “% Inhibition” value is reported as 81% and the Z score is reported as -8.4. With C[C@@]1(C(=O)NCc2ccccc2)Cn2nc(-c3ccccc3)cc2C(=O)N1c1ccc2c(c1)OCCO2 the “% Inhibition” value was 52% and the Z score was -8.25. O=C(Cn1nnc2ccccc21)N(Cc1nc(-c2ccccc2)cs1)C1(C(=O)Nc2ccc3c(c2)OCO3)CCCC1 was tested, and the “% Inhibition” value was -7% and the Z score was 0.77. In the case of CCn1nccc1-c1cnc2nc(C)nn2c1, the “% Inhibition” value is reported as -6% and the Z score is reported as 0.88. In the case of O=C(N[C@H](c1ccccc1F)C1CCCC1)C1CCN(C(=O)c2ccco2)CC1, the “% Inhibition” value is reported as -9% and the Z score is reported as 0.87. With CC1CCCN(C(=O)C2CCC2)C1CN (centres undefined) the “% Inhibition” value was -3% and the Z score was 0.43. COc1cc(C=C(C(=O)Nc2ccccc2F)C(=O)Nc2ccccc2F)ccc1OCC(=O)Nc1cccc(C(F)(F)F)c1 was tested, and the “% Inhibition” value was 80% and the Z score was 1.63. For NC(=O)c1n[nH]c2ccc(NC(=O)c3nn(-c4ccccc4)c(=O)c4ccccc34)cc12, the “% Inhibition” value was -3% and the Z score was 0.31. For Cc1ccc2[nH]c(-c3cc4n(n3)CCN(C(=O)N3CCN(C)CC3)C4)nc2c1, the “% Inhibition” value was -6% and the Z score was 0.7. C[C@@H](O)[C@@H]1NC(=O)[C@@H](Cc2c[nH]c3ccccc23)NC1=O was tested, and the “% Inhibition” value was 5% and the Z score was -1.07. With COc1ncc(C(=O)NCCCn2ccnc2)cn1 the “% Inhibition” value was -14% and the Z score was 1.29. COCCNC(=O)[C@@H](C)[C@@H]1CC[C@@]2(C)CC[C@H](NC(=O)CC(C)(C)C)[C@@H](C)[C@@H]2[C@H]1O was tested, and the “% Inhibition” value was 31% and the Z score was -3.58. CC(=O)Nc1ccccc1CN(Cc1ccc(F)cc1F)C1CC1 was tested, and the “% Inhibition” value was 9% and the Z score was -0.85. In the case of O=C(CCc1ccc(Cl)c(C(F)(F)F)c1)N1CC[C@H](N2CCc3ccccc3C2)C1, the “% Inhibition” value is reported as 50% and the Z score is reported as -7.74. COc1cc2c(N3CCC([C@H](O)C(=O)NC4CC4)CC3)ccnc2cc1F was tested, and the “% Inhibition” value was -6% and the Z score was 0.61. O=C1N[C@H]2C[C@@H](C(=O)NC[C@H]3O[C@H](CCOc4ccccc41)CC[C@@H]3O)N(Cc1ccc3c(c1)OCO3)C2 was tested, and the “% Inhibition” value was 26% and the Z score was -2.92. CCOC(=O)c1nsc(Cl)c1Cl was tested, and the “% Inhibition” value was 4% and the Z score was -0.44. With CC(C)c1cnc(NCCCC[C@H]2CCCO2)nc1 the “% Inhibition” value was 48% and the Z score was 0.41. O=c1[nH]c(=O)n(S(=O)(=O)c2ccccc2)cc1F was tested, and the “% Inhibition” value was 90% and the Z score was -12.13. For Cn1ncc(Cl)c1C(=O)NCc1cccnc1Oc1ccc(F)c(F)c1, the “% Inhibition” value was -3% and the Z score was 0.62. For COc1ccc(-c2cn3c(C(=O)N4CCNC(=O)C4)csc3n2)cc1F, the “% Inhibition” value was -19% and the Z score was 2.43. CC(NC(=O)N(C)CC1CCCO1)c1ccc(N2CCOCC2)cc1 (centres undefined) was tested, and the “% Inhibition” value was -3% and the Z score was 0.42. In the case of COCCN1C[C@]2(CCCN(c3ccnc4ccc(C)cc34)C2)CCC1=O, the “% Inhibition” value is reported as -3% and the Z score is reported as 0.55.

From ChEMBL document CHEMBL4888484, “Replenishing the malaria drug discovery pipeline: Screening and hit evaluation of the MMV Hit Generation Library 1 (HGL1) against asexual blood stage Plasmodium falciparum ,using a nano luciferase reporter read-out” (2022)
